# Read-outs that look alike come from different tables or passages of the source.
# Legend:
# Parameters in all cases: species or system human, MV4-11 + K-562 + COLO205 + SK-N-BE2 + OVCAR-8
# DDR1 = conditions: read-out: apparent Kd, n = 1
# MAPK10 = conditions: read-out: apparent Kd, n = 1
# MAPK11 = conditions: read-out: apparent Kd, n = 1
# MAPK14 = conditions: read-out: apparent Kd, n = 1
# MAPK8 = conditions: read-out: apparent Kd, n = 1
# MAPK9 = conditions: read-out: apparent Kd, n = 1
# PIP4K2C = conditions: read-out: apparent Kd, n = 1
# DJA1 = test system: T1, DJA1; conditions: read-out: apparent Kd, n = 1
# T1 construct: gene DNAJA1
# PRKD2 = conditions: read-out: apparent Kd; compound concentrations:100 nM and 1000 nM (sheet 'Samples'); n = 1
# PRKD3 = conditions: read-out: apparent Kd; compound concentrations:100 nM and 1000 nM (sheet 'Samples'); n = 1
# EGFR = conditions: read-out: apparent Kd, compound concentrations: 100 nM and 1000 nM (sheet 'Samples'), n = 1
# PDXK = conditions: read-out: apparent Kd; compound concentrations: 100 nM and 1000 nM (sheet 'Samples'), CATDS: 0.488762713371233; n = 1
# MAPKAPK2 = conditions: read-out: apparent Kd, compound concentrations: 100 nM and 1000 nM (sheet 'Samples'), n = 1
# NLK = conditions: read-out: apparent Kd; compound concentrations: 100 nM and 1000 nM (sheet 'Samples'), CATDS: 7.8409581021953403E-2; n = 1
# RET = conditions: read-out: apparent Kd; compound concentrations: 100 nM and 1000 nM (sheet 'Samples'), CATDS: 0.66241044961877704; n = 1
# MAP2K1 = conditions: read-out: apparent Kd; compound concentrations:100 nM and 1000 nM (sheet 'Samples'); n = 1
# PIM2 = conditions: read-out: apparent Kd; compound concentrations:100 nM and 1000 nM (sheet 'Samples'); n = 1
# STK26 = conditions: read-out: apparent Kd; compound concentrations:100 nM and 1000 nM (sheet 'Samples'); n = 1
# FECH = conditions: read-out: apparent Kd, compound concentrations: 100 nM and 1000 nM (sheet 'Samples'), n = 1
# VDAC3 = conditions: read-out: apparent Kd; compound concentrations: 100 nM and 1000 nM (sheet 'Samples'), CATDS: 0.46722570663248902; n = 1
# EPHA5 = conditions: read-out: apparent Kd; compound concentrations: 100 nM and 1000 nM (sheet 'Samples'), CATDS: 0.352465913660859; n = 1
# PIK3CD = conditions: read-out: apparent Kd, compound concentrations: 100 nM and 1000 nM (sheet 'Samples'), n = 1
# PIK3CG = conditions: read-out: apparent Kd; compound concentrations: 100 nM and 1000 nM (sheet 'Samples'), CATDS: 0.36055601865019399; n = 1
# EPHB6 = conditions: read-out: apparent Kd; compound concentrations:100 nM and 1000 nM (sheet 'Samples'); n = 1
# PLK1 = conditions: read-out: apparent Kd; compound concentrations: 100 nM and 1000 nM (sheet 'Samples'), CATDS: 0.65086071220868402; n = 1
# MAP3K12 = conditions: read-out: apparent Kd; compound concentrations: 100 nM and 1000 nM (sheet 'Samples'), CATDS: 0.23080963599757501; n = 1
# [1] = compound concentrations:100 nM and 1000 nM (sheet 'Samples')
smiles,measurement,setting,value
O=c1c(Oc2ccc(F)cc2F)cc2cnc(NC3CCOCC3)nc2n1CCCO [RO4442245-000],potency estimated from few doses,DDR1; [1],1080 nM
same,potency estimated from few doses,MAPK10; [1],42.5 nM
same,potency estimated from few doses,MAPK11; [1],13.4 nM
same,potency estimated from few doses,MAPK14; [1],0.149 nM
same,potency estimated from few doses,MAPK8; [1],54.7 nM
same,potency estimated from few doses,MAPK9; [1],15.9 nM
same,potency estimated from few doses,PIP4K2C; [1],611 nM
Cc1cccc(-c2nc(Nc3ccc4ncsc4c3)c3ccccc3n2)n1 [GW867588X],potency estimated from few doses,DJA1; [1],134 nM
same,potency estimated from few doses,PRKD2,37.5 nM
same,potency estimated from few doses,PRKD3,74.8 nM
CCCN(CCS(C)(=O)=O)Cc1ccc(-c2ccc3ncnc(Nc4ccc(OCc5cccc(F)c5)c(Cl)c4)c3c2)o1.Cl [GW621823A],potency estimated from few doses,EGFR; CATDS: 1,643 nM
CCCc1ccc(S(=O)(=O)NC2CCN(c3ccnc(Nc4ccc(F)cc4)n3)C2)cc1 (centres unmarked) [GSK1379715A],potency estimated from few doses,"DJA1; compound concentrations: 100 nM and 1000 nM (sheet 'Samples'), CATDS: 0.51176616573637201",1220 nM
same,potency estimated from few doses,PDXK,1340 nM
CS(=O)(=O)N1CCC(n2c(=O)c(Oc3ccc(F)cc3F)cc3cnc(NC4CCOCC4)nc32)CC1 [RO5045977-000],potency estimated from few doses,"DDR1; compound concentrations: 100 nM and 1000 nM (sheet 'Samples'), CATDS: 6.1893327663863601E-2",1480 nM
same,potency estimated from few doses,"MAPK10; compound concentrations: 100 nM and 1000 nM (sheet 'Samples'), CATDS: 0.12322586321359499",47.7 nM
same,potency estimated from few doses,"MAPK11; compound concentrations: 100 nM and 1000 nM (sheet 'Samples'), CATDS: 9.0776517139408097E-2",131 nM
same,potency estimated from few doses,"MAPK14; compound concentrations: 100 nM and 1000 nM (sheet 'Samples'), CATDS: 0.53727809259194403",1.11 nM
same,potency estimated from few doses,"MAPK8; compound concentrations: 100 nM and 1000 nM (sheet 'Samples'), CATDS: 8.8413103607242097E-2",145 nM
same,potency estimated from few doses,"MAPK9; compound concentrations: 100 nM and 1000 nM (sheet 'Samples'), CATDS: 0.12213676583314199",48.9 nM
same,potency estimated from few doses,MAPKAPK2; CATDS: 0.38284273517915801,2.09 nM
same,potency estimated from few doses,NLK,247 nM
same,potency estimated from few doses,"PIP4K2C; compound concentrations: 100 nM and 1000 nM (sheet 'Samples'), CATDS: 0.11127151307282",65.2 nM
Cc1ccc(NC(=O)c2ccnc(N3CCCC3)c2)cc1-c1ccc(C(=O)NCC2CC2)cc1 [GW769076X],potency estimated from few doses,"DDR1; compound concentrations: 100 nM and 1000 nM (sheet 'Samples'), CATDS: 0.199850350995284",570 nM
same,potency estimated from few doses,"MAPK11; compound concentrations: 100 nM and 1000 nM (sheet 'Samples'), CATDS: 0.201173372459408",559 nM
same,potency estimated from few doses,"MAPK14; compound concentrations: 100 nM and 1000 nM (sheet 'Samples'), CATDS: 0.39757840601660499",140 nM
same,potency estimated from few doses,MAPKAPK2; CATDS: 0.28488469813325601,250 nM
Nc1ncnc2occ(-c3ccc(NC(=O)Nc4cc(C(F)(F)F)cc(C(F)(F)F)c4)cc3)c12 [GW795486X],potency estimated from few doses,"DDR1; compound concentrations: 100 nM and 1000 nM (sheet 'Samples'), CATDS: 0.40154805135944899",1020 nM
same,potency estimated from few doses,RET,350 nM
O=C1NC(=O)C(c2ccccc2)=C1Nc1cccc(O)c1 [SB-390534],potency estimated from few doses,DJA1; [1],1350 nM
same,potency estimated from few doses,MAP2K1,1510 nM
same,potency estimated from few doses,PIM2,2120 nM
same,potency estimated from few doses,STK26,1580 nM
Cc1nnc(-c2cccc(-c3ccc(C(=O)NCC4CC4)cc3)c2)o1 [GW734508X],potency estimated from few doses,FECH; CATDS: 0.53771916993111701,1500 nM
same,potency estimated from few doses,VDAC3,1990 nM
Cn1cc(C2=C(c3c[nH]c4ccccc34)C(=O)NC2=O)c2ccccc21 [RO0317884-000],potency estimated from few doses,EPHA5,1650 nM
same,potency estimated from few doses,PIK3CD; CATDS: 0.85995893919281496,146 nM
Cl.c1ccc(Cn2ccc3cc(Nc4ncnc5ccccc45)ccc32)cc1 [GW275568A],potency estimated from few doses,EGFR; CATDS: 1,82.9 nM
CC(=O)Nc1cccc(C#Cc2cncnc2Nc2ccc(OCc3cccc(F)c3)c(Cl)c2)n1 [GW794726X],potency estimated from few doses,EGFR; CATDS: 0.81532426513796596,184 nM
same,potency estimated from few doses,PIK3CG,1440 nM
Cc1cc(-c2ccco2)cc(C)c1/C=C/c1cncc(-c2nn[nH]n2)c1.Cl [GW458344A],potency estimated from few doses,EPHB6,401 nM
NC(=O)c1sc(-n2cnc3ccccc32)cc1OCc1ccccc1F [GSK1024306A],potency estimated from few doses,FECH; CATDS: 0.40591450620250102,2130 nM
same,potency estimated from few doses,PLK1,781 nM
Cl.Fc1ccccc1COc1ccc(Nc2ncnc3ccc(-c4nnc(C(F)(F)F)o4)cc23)cc1Cl [GW424170A],potency estimated from few doses,EGFR; CATDS: 0.318491462582081,448 nM
same,potency estimated from few doses,MAP3K12,1290 nM
same,potency estimated from few doses,PIK3CD; CATDS: 0.65461148719951301,104 nM
Cl.O=S(=O)(c1cccc(F)c1)c1ccc(Nc2ncnc3cc(Br)sc23)cc1Cl [GSK306886A],potency estimated from few doses,EGFR; CATDS: 0.33527903035184697,1350 nM
same,potency estimated from few doses,PIK3CD; CATDS: 0.982888258017659,11.9 nM

# — paper PMC11062922 (Nature Chemical Biology, 2023)
